High-throughput results (PubChem BioAssay)
Shiga inhibitor – inhibitors of Shiga toxin in Vero cells | 290,000 compounds, 9.2% hits | inhibition, % at 38.7 µM | Vero cells, Shiga toxin protein synthesis inhibition reporter; in the data active means inhibition mostly above about 28%, no sharp cut-off; inactive means mostly below about 43%; further: 0% is about no effect
NS1 inh – blocks influenza NS1 protein function; Potency, µM (top dose mostly 46.1 µM), without a hit: at the highest dose activity, positive = more growth; 270,000 compounds, 0.4% hits; AID 2326; further: potency means the concentration at half of the fitted maximal effect; actives are rising curves; nearly all actives have a fitted effect of over 50% in size
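Growth recovery, yeast-based: influenza A NS1 expressed in S. cerevisiae causes slow growth, and suppressors are detected by OD600. The parent strain without NS1 is used as positive control.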
Cycloheximide cs – counter-screen for Shiga toxin inhibitors: cycloheximide protein synthesis inhibition | cell reporter, cycloheximide protein synthesis inhibition counterscreen | max response, % | 300,000 compounds, 12% hits | AID 2314; in the data active means max response mostly above about 13%, no sharp cut-off; inactive means mostly below about 14%; further: read at 38.3 µM for the half of the compounds with a filed dose; 0% is about no effect
SARS PLP yeast – blocks SARS-CoV papain-like protease in a yeast assay; Potency, µM (top dose mostly 32.9 µM), without a hit: at the top dose activity, positive = growth rescue, most hits filed as activators; 330,000 compounds, 0.19% hits; S. cerevisiae expressing SARS-CoV PLpro, growth rescue; further: potency means the concentration at half of the fitted maximal effect; 0% is about no effect; nearly all actives have a fitted effect of over 55% in size
The depositor's hits bear a star. This is a sample that favours compounds with a hit; in the whole collection about 12% have one here. Unless noted, the call rests on the fitted dose curve.

Screening S=C(N/N=C/c1ccc2ncccc2c1)Nc1cccnc1 returned Shiga inhibitor 66, NS1 inh 4%, Cycloheximide cs 23* and SARS PLP yeast 0%.
Screening C/C(=N/NS(=O)(=O)c1cc(C)ccc1C)c1ccc2c(c1)OCO2 returned Shiga inhibitor -3, NS1 inh -6%, Cycloheximide cs -1 and SARS PLP yeast 1%.
Cc1ccc(C)c(NC(=O)N2CCc3ccccc3C2)c1 was read as Shiga inhibitor 78*, NS1 inh -19%, Cycloheximide cs 42* and SARS PLP yeast -3%.
Screening CC12CCC(=O)N1C(C(=O)NNC(=O)c1ccccc1Cl)CS2 (configuration not stated) returned SARS PLP yeast -6%.
CC(=O)c1cc2c(C)c(C(=O)c3ccccc3)oc2cc1O was read as Shiga inhibitor 79*, NS1 inh -3%, Cycloheximide cs 45* and SARS PLP yeast -17%.
CN1CCN(CCCNCc2cn(CCC#N)c3ccccc23)CC1 was read as Shiga inhibitor 2, NS1 inh 2%, Cycloheximide cs 2 and SARS PLP yeast 0%.
`COc1cc(NC(=O)CNC(=O)Cn2ccc3ccccc3c2=O)cc(OC)c1OC` gave Shiga inhibitor 13, NS1 inh -3%, Cycloheximide cs -1 and SARS PLP yeast -5%.
For CN(CC(=O)O)CC(=O)O the results were NS1 inh 2%.
`O=C(Nc1cc2c(cc1C(=O)O)OCCCO2)c1ccc(C(F)(F)F)cc1` gave Shiga inhibitor 76*, NS1 inh 1%, Cycloheximide cs 44* and SARS PLP yeast 0%.
For O=C(Nc1cccc(Cl)c1)c1ccc2c(c1)OCCO2 the results were Shiga inhibitor 60*, NS1 inh -113%, Cycloheximide cs 32* and SARS PLP yeast -7%.
`CC(=O)N1N=C2/C(=C/c3ccccc3)CCCC2C1c1ccccc1` (configuration not stated) gave Shiga inhibitor 72*, NS1 inh 0%, Cycloheximide cs 48* and SARS PLP yeast -1%.
Screening Cc1ccc(-n2c(C)nnc2SCC(=O)NC2CCCC2)cc1 returned Shiga inhibitor -4, NS1 inh 2%, Cycloheximide cs -2 and SARS PLP yeast 19%.
For CCOC(=O)CSc1cc(-c2ccccc2)nc2ncnn12 the results were Shiga inhibitor -5, NS1 inh 0%, Cycloheximide cs -2 and SARS PLP yeast -2%.
Screening CCOC(=O)c1c(SC)[nH]c2c(Cl)cccc2c1=O returned Shiga inhibitor 4, NS1 inh 1%, Cycloheximide cs -1 and SARS PLP yeast 1%.
Screening O=C(OCc1ccccn1)c1ccc(COc2ccc3ccccc3c2)o1 returned Shiga inhibitor 66*, NS1 inh -37%, Cycloheximide cs 45* and SARS PLP yeast -1%.
Screening CC(/C=C/c1ccccc1)=N\Nc1nc(C)cc(C)n1 returned Shiga inhibitor 44*, NS1 inh -11%, Cycloheximide cs 33* and SARS PLP yeast inconclusive.
COC(=O)c1sc(NC(=O)c2cc(C)on2)nc1C was read as Shiga inhibitor 36*, NS1 inh -60%, Cycloheximide cs 27* and SARS PLP yeast 25%.
Clc1ccc(-c2csc(N/N=C\c3cccnc3)n2)cc1 was read as Shiga inhibitor 11, NS1 inh 6%, Cycloheximide cs 28* and SARS PLP yeast -27%.
Screening O=C(Nc1nccs1)c1ccc(-c2cccc([N+](=O)[O-])c2)o1 returned Shiga inhibitor 28, Cycloheximide cs 24* and SARS PLP yeast 2%.
For CN(Cc1ccc(Cl)s1)C(=O)CCl the results were Shiga inhibitor 21, Cycloheximide cs 8 and SARS PLP yeast -4%.
For CC(=O)c1ccc(N2CCN(S(=O)(=O)c3ccc4ccccc4c3)CC2)cc1 the results were SARS PLP yeast -15%.
For COc1cc(-c2nc(-c3ccc(NC(=O)c4ccc5c(c4)OCO5)cc3)no2)cc(OC)c1OC the results were Shiga inhibitor 68*, NS1 inh -12%, Cycloheximide cs 40* and SARS PLP yeast -1%.
Screening Cc1nc(C(C)NC(=O)CCc2nnc(-c3ccsc3)o2)cs1 (configuration not stated) returned Shiga inhibitor 22, NS1 inh 5%, Cycloheximide cs 0 and SARS PLP yeast 0%.
For Cc1cc(C(=O)NNC(=O)c2cccs2)c(C)o1 the results were SARS PLP yeast -1%.
O=C(N=C1c2ccccc2CN1c1ccc(F)c(F)c1)c1cccnc1 was read as Shiga inhibitor 39, NS1 inh 3%, Cycloheximide cs 29* and SARS PLP yeast 0%.
`COc1ccccc1NS(=O)(=O)c1cccc(C(=O)N/N=C(\C)c2cccnc2)c1` gave SARS PLP yeast 1%.
Screening N#CC1=C(N)Oc2n[nH]c(-c3cccnc3)c2C1c1ccc([N+](=O)[O-])o1 (configuration not stated) returned Shiga inhibitor 54, Cycloheximide cs 20* and SARS PLP yeast 0%.
Screening COc1ccc(-c2cc(C(=O)OCc3ccccn3)c3ccccc3n2)cc1 returned Shiga inhibitor 10, NS1 inh -2%, Cycloheximide cs 27* and SARS PLP yeast -9%.
CC[C@H](C)[C@H](N)C(=O)N[C@H]1CCC(=O)NCC(C(=O)N[C@@H](Cc2ccc(O)cc2)C(=O)N[C@@H](CCCNC(=N)N)C(=O)N[C@@H](CC(C)C)C(=O)N[C@@H](CCCNC(=N)N)C(=O)N[C@@H](Cc2ccc(O)cc2)C(N)=O)NC(=O)[C@@H]2CCCN2C(=O)[C@@H](NC(=O)[C@@H](N)[C@@H](C)CC)CCC(=O)NCC(C(=O)N[C@@H](Cc2ccc(O)cc2)C(=O)N[C@@H](CCCNC(=N)N)C(=O)N[C@@H](CC(C)C)C(=O)N[C@@H](CCCNC(=N)N)C(=O)N[C@@H](Cc2ccc(O)cc2)C(N)=O)NC(=O)[C@@H]2CCCN2C1=O (some centres not stated) was read as Shiga inhibitor 11 and Cycloheximide cs -10.
Screening CC(C)(C)NS(=O)(=O)c1ccc(C(=O)Nc2ccc3c(c2)OCO3)cc1 returned Shiga inhibitor 77*, NS1 inh 6%, Cycloheximide cs 21* and SARS PLP yeast -6%.
For Cc1cccc(C(=O)Nc2sc3c(c2C#N)CCCCC3)c1 the results were Shiga inhibitor 85*, NS1 inh 1%, Cycloheximide cs 44* and SARS PLP yeast -16%.
CCOC(=O)NC(NC(=O)OCC)C(=O)c1ccccc1 was read as Shiga inhibitor -14, NS1 inh -10%, Cycloheximide cs -5 and SARS PLP yeast 0%.
For Cc1cc(C(=O)NNC(=O)c2sccc2C)c(C)o1 the results were SARS PLP yeast 8%.
`Cc1ccc(NC(=O)/C=C/c2ccco2)nc1` gave Shiga inhibitor 78*, NS1 inh -4%, Cycloheximide cs 34* and SARS PLP yeast -8%.
For NC1=NC(=O)/C(=C/c2cn(Cc3ccccc3)c3ccccc23)S1 the results were Shiga inhibitor 62*, NS1 inh inconclusive, Cycloheximide cs 24* and SARS PLP yeast 7%.
Cc1cc(C(=O)CSc2ccc(Cl)cc2)cc(C)c1OC(=S)N(C)C was read as Shiga inhibitor 90*, NS1 inh 6%, Cycloheximide cs 36* and SARS PLP yeast 3%.
For CC(NC(=O)c1ccc(N)cc1)c1ccccc1 (configuration not stated) the results were Shiga inhibitor 16, NS1 inh 2%, Cycloheximide cs 5 and SARS PLP yeast -2%.
